Test [1] concerns zebrafish Androgen Receptor (AR), gene 100005148. Briefly: ATG_zfAR_XSP1: Attagene TRANS-FACTORIAL Multi-Species (XSP1) HepG2 Assay for zebrafish Androgen Receptor (AR) (AID 2283771). The procedure, abridged:
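Gain-of-signal versus DMSO was measured as reporter transcripts quantified by RT-PCR, fluorescent labelling and capillary electrophoresis after 24 h chemical exposure. The cells were HepG2 expressing a chimeric zebrafish AR-GAL4, co-stimulated with 3 nM 6-alpha-fluorotestosterone.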

Test [2] concerns the target zebrafish Estrogen Receptor (ESR1), esr1 (gene 259252) (UniProt P57717). Nature of the test: ATG_zfER1_XSP1: Attagene TRANS-FACTORIAL Multi-Species (XSP1) HepG2 Assay for zebrafish Estrogen Receptor (ESR1) (AID 2283772). The procedure, abridged:
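HepG2 cells were transiently transfected with multiplexed GAL4-UAS reporter units driven by chimeric NR-GAL4 proteins, dosed for 24 h with 3 nM 6-alpha-fluorotestosterone present, and reporter mRNA quantified by RT-PCR and capillary electrophoresis versus DMSO.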

Test [3] can be described thus: ArunA_NOG_NucleusCount: ArunA Biomedical's Neurite Outgrowth (NOG) Assay for Nucleus Count (AID 2283756). The essentials:
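Viable neuron count, from Hoechst nuclei passing size and intensity gates, imaged at 20x on differentiated H9-derived human neurons. Exposure lasted 48 h from seeding; activity was scored relative to DMSO.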

Test [4] addresses Luciferin 4-monooxygenase (Photinus pyralis) (UniProt P08659). Nature of the test: CCTE_Simmons_QuantiLum_inhib_2: CCTE's Firefly Luciferase Inhibition Assay, Simmons Lab (AID 2283767).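 For AC50: potency for inhibitors that lower luciferase luminescence relative to DMSO.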 The essentials:
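First, 5 ng purified luciferase in phosphate buffer with BSA is dispensed per well. Next, test chemicals (5 nM to 87.5 uM final, 0.5% DMSO) are added and incubated 30 min at 37C in darkness. Finally, luciferin reagent is injected and luminescence read kinetically.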

In test [5] the test system is chicken Androgen Receptor (AR), gene 422165. Nature of the test: ATG_chAR_XSP1: Attagene TRANS-FACTORIAL Multi-Species (XSP1) HepG2 Assay for chicken Androgen Receptor (AR) (AID 2283768). The procedure, abridged: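 Reporter mRNA read by RT-PCR with fluorescent labelling and capillary electrophoresis 24 h after chemical dosing of transiently transfected HepG2 cells. Chicken AR-Gal4 chimera, partially stimulated with 3 nM 6-alpha-fluorotestosterone; activity fitted upward relative to DMSO.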

Test [6] is described as follows: ArunA_Migration_hNC: ArunA Biomedical's Oris Neural Crest (hNC) Cell Migration Assay (AID 2283755). The procedure, abridged:
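Calcein-AM fluorescence (ex494 nm/em 517 nm) in the stopper-defined detection zone quantifies migration of hNC cells after 72 h chemical exposure; 60,000 cells/well plated on Matrigel with LIF and bFGF, 16 h pre-incubation. DMSO baseline.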

A short description of test [7]: ArunA_NOG_NeuriteLength: ArunA Biomedical's Neurite Outgrowth (NOG) Assay for Neurite Length (AID 2283757). The procedure, abridged:
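Total neurite length per neuron, from traced βIII-tubulin-labelled processes longer than 10 um on viable Hoechst-gated cells, was scored as decrease from DMSO. Cells were hESC (H9)-derived neurons given 48 h chemical exposure immediately after seeding.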

A short description of test [8]: ArunA_NOG_NeuritesPerNeuron: ArunA Biomedical's Neurite Outgrowth (NOG) Assay for Neurites Per Neuron (AID 2283758). The method, then:
ArunA_NOG (Neurite Outgrowth) is a cell-based, image-based assay that uses human H9-derived embryonic differentiated neurons (hNN). Measurements were taken 48 hours after chemical dosing in a 96-well plate.ArunA_NOG_NeuritesPerNeuron is an assay component measured from the ArunA_NOG assay. It is designed to make measurements of neurite outgrowth related to number of neurites per neuron, using a form of morphology reporter, as detected with fluorescence intensity signals by HCS Fluorescent Imaging technology. Data from the assay component ArunA_NOG_NeuritesPerNeuron was analyzed at the endpoint, ArunA_NOG_NeuritesPerNeuron, in the positive analysis fitting direction relative to DMSO as the negative control and baseline of activity. […]
Chemical treatment: Differentiated hNN cells were seeded and immediately exposed to test medium for 48 h. Following chemical exposure, cell bodies were stained with Hoechst 33,258 to quantitate viable neuron count and neurites were labeled with bIII-tubulin/DyLight1 488. High content imaging assessed the neurite outgrowth endpoints: neurite total length per neuron (um), neurite count per neuron, and branch points per neurite using the methods described in (Harrill et al 2010). […] Fixed integration times for image acquisition in each channel were determined by manual sampling of control-treated wells across multiple plates. […]

Test [9] can be described thus: ArunA_NOG_BranchPointsPerNeurite: ArunA Biomedical's Neurite Outgrowth (NOG) Assay for Branch Points Per Neurite (AID 2283759). The procedure, abridged:
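Automated image analysis traced neurites (processes >10 um) from valid cell bodies after Hoechst and βIII-tubulin staining. hNN cells from H9 embryonic stem cells, 48 h exposure. Fitted bidirectionally against DMSO.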

Test [10] has as its system frog Androgen Receptor (AR), gene 399456. Nature of the test: ATG_frAR_XSP1: Attagene TRANS-FACTORIAL Multi-Species (XSP1) HepG2 Assay for frog Androgen Receptor (AR) (AID 2283770).

Drawing on PubChem BioAssay (EPA / NIEHS), this text covers outcome and AC50 for 18 compounds.

Inconclusive results are not listed. Calls of active or inactive are those of the source. Rule for the calls: active = hit-call score of the fitted dose curve at least 0.9, where 1 is the maximum; inconclusive = response in the unintended direction; inactive = score below 0.9.

Chain of Luciferin 4-monooxygenase (Photinus pyralis) (P08659 whole entry, looked up): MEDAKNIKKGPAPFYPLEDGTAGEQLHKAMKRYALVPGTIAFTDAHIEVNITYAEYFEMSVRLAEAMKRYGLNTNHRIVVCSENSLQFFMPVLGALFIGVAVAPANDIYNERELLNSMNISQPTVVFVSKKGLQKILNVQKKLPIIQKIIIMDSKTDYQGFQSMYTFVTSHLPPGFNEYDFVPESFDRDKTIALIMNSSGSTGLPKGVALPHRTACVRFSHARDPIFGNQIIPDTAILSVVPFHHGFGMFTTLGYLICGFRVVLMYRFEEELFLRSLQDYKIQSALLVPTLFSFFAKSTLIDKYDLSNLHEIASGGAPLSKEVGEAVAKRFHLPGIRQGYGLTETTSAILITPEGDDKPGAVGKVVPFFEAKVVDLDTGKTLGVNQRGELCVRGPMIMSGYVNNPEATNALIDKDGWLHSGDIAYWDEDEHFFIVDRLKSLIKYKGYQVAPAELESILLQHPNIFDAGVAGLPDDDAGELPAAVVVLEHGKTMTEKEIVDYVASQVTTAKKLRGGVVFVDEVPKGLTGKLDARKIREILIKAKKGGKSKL
Chain of zebrafish Estrogen Receptor (ESR1), esr1 (gene 259252) (P57717 whole entry, looked up, the tested form may be a part): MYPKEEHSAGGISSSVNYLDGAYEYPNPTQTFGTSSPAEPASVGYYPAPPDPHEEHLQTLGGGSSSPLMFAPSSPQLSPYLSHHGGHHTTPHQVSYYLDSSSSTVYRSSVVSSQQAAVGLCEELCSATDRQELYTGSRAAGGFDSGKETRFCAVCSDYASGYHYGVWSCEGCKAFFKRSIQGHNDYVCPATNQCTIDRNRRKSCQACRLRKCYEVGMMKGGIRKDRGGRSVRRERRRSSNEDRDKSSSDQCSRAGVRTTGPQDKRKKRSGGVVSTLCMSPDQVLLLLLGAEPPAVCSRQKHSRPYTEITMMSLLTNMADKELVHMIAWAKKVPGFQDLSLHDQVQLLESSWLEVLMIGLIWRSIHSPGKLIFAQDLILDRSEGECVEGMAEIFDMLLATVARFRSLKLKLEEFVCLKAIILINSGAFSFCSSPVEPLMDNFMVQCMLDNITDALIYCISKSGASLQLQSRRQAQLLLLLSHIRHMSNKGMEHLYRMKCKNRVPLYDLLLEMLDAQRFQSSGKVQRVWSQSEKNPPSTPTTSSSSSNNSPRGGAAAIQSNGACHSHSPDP

Regarding `OC(c1ccc(Cl)cc1)(c1cncnc1)c1ccccc1Cl` (centres undefined), the compound was classed as inactive in [1]. Further, the AC50 (as a rule, the concentration at which the activity in the assay is half-maximal) in test [2] is 26.4 µM (active).
On to `C=CCC1=C(C)[C@@H](OC(=O)[C@@H]2[C@@H](C=C(C)C)C2(C)C)CC1=O`, for which the result in [3] and in [4] was inactive.
Take `COC(=O)C=C(C)OP(=O)(OC)OC`: the compound was classed as inactive in [4].
Consider `CCCN(CCC)c1c([N+](=O)[O-])cc(S(N)(=O)=O)cc1[N+](=O)[O-]`, for which the call in [4], in test [1] and in [2] was inactive. The AC50 in [5] is 59.5 µM (active).
`N#Cc1nn(-c2c(Cl)cc(C(F)(F)F)cc2Cl)c(N)c1S(=O)C(F)(F)F` (centres undefined): the AC50 is 30.9 µM (active) in test [6], 23.2 µM (active) in test [3], 31.8 µM (active) in test [7] and 32 µM (active) in [8]. Further, the result in test [9] was inactive.
Regarding `CNC(=S)S`, the result in [4] was inactive.
Regarding `O=C(O)c1nc(Cl)ccc1Cl`, in [4], the result was inactive.
In the case of `CC1COC(Cn2cncn2)(c2ccc(Oc3ccc(Cl)cc3)cc2Cl)O1` (centres undefined), the call in test [4] was inactive.
Consider `C#CCOS(=O)OC1CCCCC1Oc1ccc(C(C)(C)C)cc1` (centres undefined), for which the results for the AC50 in test [10] and in test [2] were 2.11 µM (active) and 166 µM (active), respectively.
`CCCCC(CC)COC(=O)c1ccccc1C(=O)OCC(CC)CCCC` (centres undefined): the call in [1] was inactive.
`CO/C=C(/C(=O)OC)c1ccccc1Oc1cc(Oc2ccccc2C#N)ncn1`: in test [5], the compound was called inactive.
For `CN(C)C(=S)SSC(=S)N(C)C`, the AC50 in test [4] was 80.1 µM (active).
Consider `Oc1ccccc1-c1ccccc1`, for which the compound was classed as inactive in [4].
Turning to `CCCCNC(=O)n1c(NC(=O)OC)nc2ccccc21`, the AC50 in [4] is 21.5 µM (active).
In the case of `C=CCC1=C(C)C(OC(=O)C2C(C=C(C)C)C2(C)C)CC1=O` (centres undefined), in test [4], the result was inactive.
For the compound `COP(N)(=O)SC` (centres undefined), the outcome in test [4] was inactive.
For `CC1=C(C(=O)Nc2ccccc2)SCCO1`, the compound was called inactive in test [4].
Turning to `CCCC1COC(Cn2cncn2)(c2ccc(Cl)cc2Cl)O1` (centres undefined), the AC50 in test [4] is 14.4 µM (active). In addition, the compound was called inactive in [2].
